From PubChem BioAssay
Values joined by “and” are separate entries in the source; they are usually repeats but may differ in a detail not shown here. Equal entries are not always repeated. For part of these data: Entries with a potency or affinity are not part of this list. Active and inactive are the calls of the source. Unless noted, no rule for the calls is given here.

How the values were obtained:
[1] = antimalarial activity against Dd2 strain (AID 2302;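 active = growth inhibition above 50% at the single 2 µM test dose, taken to imply half-maximal potency below 2 µM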;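 also: 0% = DMSO untreated growth and 100% = chloroquine plus artemisinin killed control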); conditions: P. falciparum Dd2 in RBCs, LDH growth readout, 72 h; at 2 µM; stronger effect = higher value
[2] = human hepatoma cell viability loss – ATP luminescence, cytotoxicity control for P. falciparum antimalarial project, primary screen (AID 2303;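 active = inhibition above 50%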;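 also: 0% = DMSO wells and 100% = digitonin-killed cells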); conditions: HepG2 viability, 24-48 h, at 10 µM, stronger effect = higher value
[3] = molecular target: L-lactate dehydrogenase (Plasmodium falciparum (isolate CDC / Honduras)) (UniProt Q27743); assay: PfLDH activity inhibition – cell lysate, 3D7 strain, counter-screen for P. falciparum growth inhibition project (AID 2304);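 also: 0% = vehicle and 100% = reference inhibitor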; conditions: P. falciparum 3D7 crude extract, LDH APAD/NBT absorbance; at 2 µM; stronger effect = higher value
[4] = inhibition of 3D7 malaria parasite growth – strain 3D7 (AID 2306);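 also: 0% = DMSO wells and 100% = chloroquine plus artemisinin control wells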; conditions: P. falciparum 3D7 erythrocytic growth, LDH absorbance, 72 h; at 2 µM; stronger effect = higher value
[5] = molecular target: Calcium-dependent protein kinase 1 (Plasmodium falciparum (isolate 3D7)) (UniProt P62344); assay: PfCDPK1 kinase inhibitors, biochemical, TCAMS library (AID 1159585; cut-off not given, nearly all actives have IC50 up to about 0.98 µM;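 also: inhibitors leave more ATP so luminescence rises with inhibition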); conditions: recombinant PfCDPK1, Kinase-Glo ATP depletion luminescence
[6] = molecular target: Plasmodium falciparum protein kinase 6 (PK6, PF3D7_1337100) (UniProt Q8IDW1); assay: PfPK6 kinase inhibitors, biochemical, TCAMS library (AID 1159586); conditions: recombinant PfPK6, Kinase-Glo ATP depletion luminescence
[7] = molecular target: Protein kinase 7 (PK7), Plasmodium falciparum 3D7 (PF3D7_0213400) (UniProt Q7YTF7); assay: inhibition of Plasmodium PK7 catalytic activity – biochemical, TCAMS antimalarial set, Kinase-Glo luminescence (AID 1159587); conditions: recombinant PfPK7, Kinase-Glo ATP depletion luminescence
[8] = molecular target: Calcium-dependent protein kinase 4 (Plasmodium falciparum (isolate 3D7)) (UniProt Q8IBS5); assay: PfCDPK4 kinase inhibitors, biochemical, TCAMS library (AID 1159588; cut-off not given, nearly all actives have IC50 up to about 0.91 µM); conditions: recombinant PfCDPK4, Kinase-Glo ATP depletion luminescence
[9] = P. berghei load reduction in hepatocytes – cell-based, HepG2, luciferase luminescence, HepG2 viability, primary screen (AID 624349; in the data active = parasite load remaining mostly below about 12%, no sharp cut-off; inactive = mostly above about 10%;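 also: 100% = mean of DMSO negative control wells on the same plate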); conditions: P. berghei liver stage in HepG2, luciferase luminescence, concentration not given here; parasite load remaining: stronger effect = lower value; viability: measured here: HepG2 viability without parasites
[10] = tested on: Aerobactin synthetase IucA (Klebsiella pneumoniae); assay: inhibition of K. pneumoniae IucA enzyme – biochemical, Tocris library, absorbance (AID 1345561); conditions: purified IucA enzyme assay, absorbance (OD) read-out; stronger effect = lower value;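 tested at 8 µM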;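 also: 100% = enzyme without compound and 0% = no enzyme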
[11] = viability loss with induced miR-34 in A549 – imaging, A549 dox-inducible miR-34, nuclei and caspase counts, primary screen (AID 1347080;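 active = compounds whose cell count with miR-34 switched on is under 0.7 times the count with it off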); conditions: A549 miR-34 inducible, Hoechst nuclei count, 48 h
[12] = MELAS cybrid and Rieske KO viability enhancers – cell-based, MELAS cybrids, Rieske KO mouse fibroblasts, CellTiter-Glo, primary screen (AID 1508586;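 active = mean z-score across replicates of 1.96 or higher in either the MELAS or the Rieske mutant cell line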;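 also: z relative to plate mean and SD of compound and empty wells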); conditions: low glucose
[13] = galactose survival enhancers in mitochondrial complex I cybrids – cell-based, galactose medium, ATP luminescence, primary screen (AID 1645843;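 active = z-score of at least 1.8 in each of two replicates, scored against plate mean and spread of sample wells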;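 also: positive z means more ATP and so rescue of galactose-driven cybrid death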); conditions: complex I mutant cybrid cells, 72 h, stronger effect = higher value
[14] = stronger effect = lower value, cell number ratio, induced over uninduced
[15] = measured here: relative caspase fold change +Dox/-Dox
[16] = measured here: total cells with miR-34 induction, stronger effect = lower value
[17] = measured here: total cells without miR-34 induction

Plasmodium falciparum protein kinase 6 (PK6, PF3D7_1337100), sequence (Q8IDW1 1-305): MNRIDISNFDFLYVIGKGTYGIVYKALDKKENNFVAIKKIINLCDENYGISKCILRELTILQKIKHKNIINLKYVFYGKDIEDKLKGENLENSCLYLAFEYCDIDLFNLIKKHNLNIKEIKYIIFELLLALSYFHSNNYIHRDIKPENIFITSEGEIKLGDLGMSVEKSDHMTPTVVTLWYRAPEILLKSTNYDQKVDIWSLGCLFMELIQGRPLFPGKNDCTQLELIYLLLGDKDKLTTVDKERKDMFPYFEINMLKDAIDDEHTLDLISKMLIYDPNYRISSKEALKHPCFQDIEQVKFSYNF
Calcium-dependent protein kinase 1 (Plasmodium falciparum (isolate 3D7)), sequence (P62344 whole entry, looked up): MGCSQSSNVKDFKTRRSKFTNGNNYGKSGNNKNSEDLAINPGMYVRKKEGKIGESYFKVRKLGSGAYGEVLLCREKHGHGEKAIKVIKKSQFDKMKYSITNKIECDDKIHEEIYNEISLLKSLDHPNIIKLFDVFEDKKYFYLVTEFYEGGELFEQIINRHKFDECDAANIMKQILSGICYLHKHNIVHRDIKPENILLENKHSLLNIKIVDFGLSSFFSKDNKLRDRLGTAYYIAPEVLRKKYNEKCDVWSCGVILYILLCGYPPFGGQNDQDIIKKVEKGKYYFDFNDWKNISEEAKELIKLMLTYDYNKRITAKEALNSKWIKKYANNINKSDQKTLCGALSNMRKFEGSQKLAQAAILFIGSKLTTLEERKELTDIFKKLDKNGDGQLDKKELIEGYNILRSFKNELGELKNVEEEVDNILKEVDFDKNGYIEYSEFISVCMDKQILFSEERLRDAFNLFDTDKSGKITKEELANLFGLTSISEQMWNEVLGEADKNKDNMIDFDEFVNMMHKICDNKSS
Protein kinase 7 (PK7), Plasmodium falciparum 3D7 (PF3D7_0213400), sequence (Q7YTF7 1-343): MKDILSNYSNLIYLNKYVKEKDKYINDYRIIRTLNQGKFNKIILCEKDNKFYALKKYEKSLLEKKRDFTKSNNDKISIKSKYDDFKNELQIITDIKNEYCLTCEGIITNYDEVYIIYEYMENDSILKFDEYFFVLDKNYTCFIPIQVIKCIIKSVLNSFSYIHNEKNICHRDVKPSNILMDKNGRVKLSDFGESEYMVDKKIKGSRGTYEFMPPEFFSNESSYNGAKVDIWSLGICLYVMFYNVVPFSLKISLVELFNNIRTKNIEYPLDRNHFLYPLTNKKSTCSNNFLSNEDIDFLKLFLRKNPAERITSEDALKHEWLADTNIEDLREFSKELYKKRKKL
Calcium-dependent protein kinase 4 (Plasmodium falciparum (isolate 3D7)), sequence (Q8IBS5 whole entry, looked up): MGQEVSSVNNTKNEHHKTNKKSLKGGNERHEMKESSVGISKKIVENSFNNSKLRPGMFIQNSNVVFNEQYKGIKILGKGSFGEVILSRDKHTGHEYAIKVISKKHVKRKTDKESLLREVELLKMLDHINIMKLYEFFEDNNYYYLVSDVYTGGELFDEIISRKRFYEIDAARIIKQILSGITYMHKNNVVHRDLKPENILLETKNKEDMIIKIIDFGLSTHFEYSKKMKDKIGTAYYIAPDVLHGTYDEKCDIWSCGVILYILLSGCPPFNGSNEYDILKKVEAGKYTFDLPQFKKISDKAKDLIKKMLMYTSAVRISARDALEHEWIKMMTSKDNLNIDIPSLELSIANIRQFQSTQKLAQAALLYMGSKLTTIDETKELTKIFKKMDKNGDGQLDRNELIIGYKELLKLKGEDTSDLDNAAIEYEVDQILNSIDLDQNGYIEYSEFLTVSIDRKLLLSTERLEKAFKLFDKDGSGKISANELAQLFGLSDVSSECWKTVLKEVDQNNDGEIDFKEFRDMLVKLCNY
L-lactate dehydrogenase (Plasmodium falciparum (isolate CDC / Honduras)), sequence (Q27743 whole entry, looked up): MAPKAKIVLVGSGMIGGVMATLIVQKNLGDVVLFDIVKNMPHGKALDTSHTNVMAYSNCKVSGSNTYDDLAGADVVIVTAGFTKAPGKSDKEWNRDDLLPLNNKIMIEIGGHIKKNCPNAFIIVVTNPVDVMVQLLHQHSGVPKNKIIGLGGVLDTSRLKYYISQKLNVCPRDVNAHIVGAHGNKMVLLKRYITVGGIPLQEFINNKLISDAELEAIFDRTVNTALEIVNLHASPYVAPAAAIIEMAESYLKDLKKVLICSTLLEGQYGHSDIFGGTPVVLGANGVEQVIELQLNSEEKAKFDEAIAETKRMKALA

Cc1[nH]c(C)c(-c2ccc(Oc3ccc(OC(F)(F)F)cc3)cc2)c(=O)c1Br
active: growth inhibition [1] 95% and 97% | growth inhibition [4] 96%
inactive: inhibition [2] -4% and -1% | inhibition [3] 1% and 2% | outcome [5] | outcome [6] | outcome [7] | outcome [8]

CC(C)(C)c1ccc(NC(=O)c2cccc(CN3CCCN(Cc4ccc(F)cc4)CC3)c2)cc1
inactive: growth inhibition [1] 2% | inhibition [2] 35% | inhibition [3] 0% | outcome [5] | outcome [6] | outcome [7] | outcome [8]
active: growth inhibition [4] 88%

O=C(/C=C/c1ccc(Cl)c(Cl)c1)NC1CCN(Cc2ccc(O)cc2)CC1
active: growth inhibition [4] 103%
inactive: growth inhibition [1] 43% | inhibition [2] -1% | inhibition [3] 3% | outcome [5] | outcome [6] | outcome [7] | outcome [8]

CN(C)CCCOc1ccc(CCCCc2ccc(Cl)cc2C(=O)c2ccccc2)cc1
active: growth inhibition [4] 92%
inactive: growth inhibition [1] 8% | inhibition [2] 8% | inhibition [3] -7% | outcome [5] | outcome [6] | outcome [7] | outcome [8]

Cc1ccccc1C1CCN(C2CCC(NC(=O)/C=C/c3cccc(F)c3)CC2)CC1 (stereo not given)
inactive: growth inhibition [1] 38% | inhibition [2] 46% | inhibition [3] -3% | outcome [5] | outcome [6] | outcome [7] | outcome [8]
active: growth inhibition [4] 84%

COc1ccc(Cl)cc1NC(=O)Nc1cc(C)nc2ccccc12
7420 and 3920: cell count [11, 17]
153%: viability [9]
6720 and 4040: cell count [11, 16]
active: growth inhibition [1] 99% | growth inhibition [4] 101%
inactive: inhibition [2] 10% | inhibition [3] -3% | parasite load remaining [9] 55.8% | outcome [5] | outcome [6] | outcome [7] | outcome [8] | remaining activity [10] 102% | fold change [11, 14] 0.905 and 1.03 | z-score ([12]; MELAS cybrid survival, CellTiter-Glo 48 h, stronger effect = higher value) -0.407 | z-score [13] -0.645
0.387 and 0.813: fold change [11, 15]
0.602: z-score ([12]; Rieske KO mouse fibroblast survival, CellTiter-Glo 72 h)

CNCCNCc1cccc(-c2ccc(-c3nc4ccc(C(F)(F)F)cc4[nH]3)cc2)c1
inactive: inhibition [2] 21% | inhibition [3] -5% | outcome [5] | outcome [6] | outcome [7] | outcome [8]
active: growth inhibition [1] 92% | growth inhibition [4] 100%

Cc1cccc2[nH]c(-c3ccc(-c4ccc(CN5CCCCC5CO)cc4)cc3)nc12 (stereo not given)
inactive: inhibition [2] 32% | inhibition [3] 1% | outcome [5] | outcome [6] | outcome [7] | outcome [8]
active: growth inhibition [1] 76% | growth inhibition [4] 100%

CC1(C)C(=O)NC2=C1C(=O)C(=O)c1ccccc12
1.77: fold change [11, 15]
inactive: inhibition [2] -8% | inhibition [3] 1% | outcome [5] | outcome [6] | outcome [7] | outcome [8] | remaining activity [10] 80.1% | z-score [13] -0.705
active: growth inhibition [4] 93% | fold change [11, 14] 0.672
1740: cell count [11, 17]
1170: cell count [11, 16]

CCCc1cc(Cc2cnc(N)nc2N)cc(CCC)c1OC
active: growth inhibition [4] 92%
inactive: growth inhibition [1] 1% | inhibition [2] 18% | inhibition [3] 1% | outcome [5] | outcome [6] | outcome [7] | outcome [8]

O=C(NCCCCN1CCCC2c3ccc(O)cc3CCC21)c1ccc(-c2ccccc2)cc1 (stereo not given)
inactive: growth inhibition [1] 25% and 7% | inhibition [2] 32% and 26% | inhibition [3] -8% and 3% | outcome [5] | outcome [6] | outcome [7] | outcome [8]
active: growth inhibition [4] 96%

Cc1sc2ccc(Cl)cc2c1S(=O)(=O)Nc1ccc2nccc(N3C[C@@H](C)N[C@@H](C)C3)c2c1
inactive: inhibition [2] 17% | inhibition [3] 0% | outcome [5] | outcome [6] | outcome [7] | outcome [8]
active: growth inhibition [1] 100% | growth inhibition [4] 100%

CC(C)(C)C1CCc2nc(N)nc(N)c2C1 (stereo not given)
active: inhibition [2] 69% | growth inhibition [4] 94%
inactive: growth inhibition [1] 38% | inhibition [3] 6% | outcome [5] | outcome [6] | outcome [7] | outcome [8]

COc1ccc(-n2ccnc2SCC(=O)Nc2cc(C)ccc2C)c(OC)c1
active: growth inhibition [1] 93% | growth inhibition [4] 94%
inactive: inhibition [2] 2% | inhibition [3] -3% | outcome [5] | outcome [6] | outcome [7] | outcome [8]

COc1ccc(-c2cccc(NC(=O)c3ccc(F)cc3)c2)cc1CNC(C)C
active: growth inhibition [4] 83%
inactive: growth inhibition [1] 9% | inhibition [2] 32% | inhibition [3] 1% | outcome [5] | outcome [6] | outcome [7] | outcome [8]
